From PubChem BioAssay AID624086 (Broad Institute, 2012)
The source made the active and inactive calls.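 The calls were made as follows: active = fitted half-maximal effect concentration at or below the top concentration tested; inactive = the rest.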

Assay: TCF/LEF reporter activation, dose response, orthogonal assay for GSK3b inhibitor project, cell-based, HEK293T, firefly luciferase, dry powder (AID 624086)
Conditions: 24 h; series mostly up to 26 µM; activity change, negative = inhibition: at the top concentration

Activity change, negative = inhibition, inactive:
COc1ccc(-c2nn(-c3ccccc3)cc2C(=O)O)cc1 -0.717%
O/N=C/c1cn(-c2ccccc2)nc1-c1ccc2c(c1)OCCO2 0.588%
CC1(C)CC(=O)C2=C(C1)Nc1n[nH]c(C(F)(F)F)c1C2c1cc(F)ccc1F (stereo unspecified) -1.69%
COc1ccccc1C1C2=C(CCCC2=O)Nc2n[nH]c(C)c21 (stereo unspecified) -0.107%
Cc1[nH]nc2nc3c(cc12)C(=O)CC(C)(C)C3 -0.107%
Cc1[nH]nc2c1C(c1ccccn1)C1=C(CC(C)(C)CC1=O)N2 (stereo unspecified) -0.483%
CN(C)Cc1cn(-c2ccccc2)nc1-c1ccccc1 3.06%
Cc1[nH]nc2c1[C@H](c1ccccc1C(F)(F)F)C1=C(CC(C)(C)CC1=O)N2 4.08%
Cc1[nH]nc2c1C(c1ccc(Cl)cc1)C1=C(CC(C)(C)CC1=O)N2 (stereo unspecified) 0%
O/N=C/c1cn(-c2ccccc2)nc1-c1ccccc1 0%
Cc1[nH]nc2c1C(c1ccsc1)C1=C(CC(C)(C)CC1=O)N2 (stereo unspecified) 0%
Cc1cccc(C2C3=C(CC(C)(C)CC3=O)Nc3n[nH]c(C)c32)c1 (stereo unspecified) -1.07%
Cc1[nH]nc2c1C(c1ccn[nH]1)C1=C(CC(C)(C)CC1=O)N2 (stereo unspecified) 0.588%
Cc1[nH]nc2c1C(C)(c1ccccc1)C1=C(CC(C)(C)CC1=O)N2 (stereo unspecified) -14.4%
COc1ccccc1C1C2=C(CC(C)(C)CC2=O)Nc2n[nH]c(-c3ccccc3)c21 (stereo unspecified) 0.194%
Cc1ccc(C2C3=C(CC(C)(C)CC3=O)Nc3n[nH]c(C)c32)cc1 (stereo unspecified) -0.483%
COc1ccccc1-c1c2c(nc3n[nH]c(C)c13)CCC2=O -0.105%
Cc1[nH]nc2c1C(c1ccc(Br)cn1)C1=C(CC(C)(C)CC1=O)N2 (stereo unspecified) -0.483%
Cc1[nH]nc2c1C(c1ccc(C#N)cc1)C1=C(CC(C)(C)CC1=O)N2 (stereo unspecified) 3.06%
COc1ccccc1C1C2=C(CC(C)(C)CC2=O)Nc2onc(C)c21 (stereo unspecified) -0.313%
Cc1[nH]nc2c1C(c1ccc(F)cc1Cl)C1=C(CC(C)(C)CC1=O)N2 (stereo unspecified) 0.588%
Cc1[nH]nc2c1C(C1CCCCC1)C1=C(CC(C)(C)CC1=O)N2 (stereo unspecified) -0.188%
COc1ccccc1C1C2=C(CC(C)(C)CC2=O)Nc2n[nH]c(C(C)(C)C)c21 (stereo unspecified) 0.194%
O/N=C/c1cn(-c2ccccc2)nc1-c1ccc(Cl)cc1 0%
Cc1ccc(-c2nn(-c3ccccc3)cc2/C=N/O)cc1 -0.588%
CC1(C)CC(=O)C2=C(C1)Nc1n[nH]c(C(F)(F)F)c1C2c1c(F)cccc1F (stereo unspecified) -2.81%
CC(C)COc1ccc(-c2nn(-c3ccccc3)cc2/C=N/O)cc1 0%
Cc1[nH]nc2c1C(c1cccc(F)c1)C1=C(CC(C)(C)CC1=O)N2 (stereo unspecified) -8.21%
COc1cccc(-c2nn(-c3ccccc3)cc2/C=N/O)c1 0.588%
Cc1[nH]nc2c1C(c1ccc(F)cc1)C1=C(CC(C)(C)CC1=O)N2 (stereo unspecified) 0%
Cc1ccccc1C1C2=C(CC(C)(C)CC2=O)Nc2n[nH]c(C)c21 (stereo unspecified) -2.29%
